TDP1 cell noCPT: qHTS for Inhibitors of human tyrosyl-DNA phosphodiesterase 1 (TDP1): qHTS in cells in absence of CPT. DT40 Tdp1-/- hTDP1 cells, no CPT, ATP luminescence, 48 h. Potency, µM (highest dose often 46.2 µM), for inactives: at the top dose activity change, negative = growth inhibition, actives largely listed as inhibitors. hit rate 15% among 420,000; further: nearly all actives have a fitted effect of over 55% in size
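Cells were dispensed at 400 per well, compounds added by pin tool, plates incubated ≥48 hr at 37 °C, then CellTiter-Glo added for 30 min at room temperature before luminescence reading. Line: DT40 Tdp1-/- complemented with hTDP1; camptothecin omitted.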
VDR inhibitor: vitamin D3 receptor (human) inhibition | P11473 | VDR-SRC2-3 peptide fluorescence polarization, 2 h | Potency, µM, for the others: max response, negative = inhibition, usual class: inhibitors | hit rate 0.93% among 400,000
Target sequence (P11473 whole entry, looked up): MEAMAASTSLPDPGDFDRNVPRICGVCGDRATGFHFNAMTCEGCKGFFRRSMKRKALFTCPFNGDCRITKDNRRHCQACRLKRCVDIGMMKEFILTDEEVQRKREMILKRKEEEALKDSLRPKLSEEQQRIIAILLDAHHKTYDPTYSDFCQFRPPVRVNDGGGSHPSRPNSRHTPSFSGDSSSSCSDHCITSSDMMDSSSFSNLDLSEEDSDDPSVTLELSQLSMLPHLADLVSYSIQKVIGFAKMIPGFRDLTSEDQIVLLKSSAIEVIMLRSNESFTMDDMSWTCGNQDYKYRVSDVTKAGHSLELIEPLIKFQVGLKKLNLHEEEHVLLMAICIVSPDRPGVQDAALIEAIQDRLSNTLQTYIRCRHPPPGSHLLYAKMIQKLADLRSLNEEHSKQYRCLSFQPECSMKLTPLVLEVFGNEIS
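FP read-out; VDR + SRC2-3 coactivator peptide; 23 nl compound by pintool; 2 h RT incubation; reagents held at 4 deg C, protected from light.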
TDP1 inh: inhibitors of human tyrosyl-DNA phosphodiesterase TDP1 | Q9NUW8 | recombinant TDP1, AlphaScreen DNA substrate cleavage | Potency, µM (highest dose often 130 µM), inactives show at the top dose activity change, negative = inhibition, usual class: inhibitors | hit rate 0.28% among 350,000 | AID 485290; further: nearly all actives have a fitted effect of over 40% in size
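Compounds were preincubated with Tdp1 (1 nM final) for 15 min at room temperature before substrate (15 nM final) started a 5 min reaction; beads (10 ug/ml final) were then added for 10 min before AlphaScreen detection.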
GCN5L2 inh: inhibitors of human GCN5L2 histone acetyltransferase. Q92830. Potency, µM (series often up to 58.9 µM), without a hit: at the top dose activity change, negative = inhibition, actives largely listed as inhibitors. hit rate 0.21% among 390,000. GCN5L2 HAT assay, ThioGlo1 CoA-SH fluorescence
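Fluorescence readout, Ex340nm/Em540nm: ThioGlo1 (50uM final) reacts with free CoA thiol released as 20nM GCN5L2 acetylates H3(1-25) peptide (75uM) using acetyl-CoA (70uM). Compound and enzyme sat 15 min beforehand; 20 min room-temperature reaction.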
PLK1 PBD inh: PLK1 (human) polo-box domain binding inhibition. P53350. hit rate 2.8% among 360,000. Potency, µM, without a hit: max response, negative = inhibition, usual class: inhibitors. Plk1 PBD binding of FITC phosphopeptide, fluorescence polarization; further: series mostly up to about 57 µM; nearly all actives have a fitted effect of over 65% in size
DT40 TDP1 CPT: growth inhibition of DT40 Tdp1-/-;hTDP1 cells with camptothecin (screen for TDP1 inhibitors); hit rate 12% among 420,000; chicken DT40 Tdp1-/-;hTDP1 cells + 20 nM CPT, ATP luminescence, 48 h; AID 686979; Potency, µM (doses to about 46.2 µM), for the others: at the top dose activity change, negative = growth inhibition, actives largely listed as inhibitors; further: nearly all actives have a fitted effect of over 55% in size
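Cell growth measured by CellTiter-Glo luminescence after a minimum 48 h, 37 C compound exposure with 20 nM CPT in Tdp1-knockout DT40 cells stably expressing hTDP1, seeded 400/well; qHTS titration format.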
An asterisk follows results filed as active; ? = inconclusive; . = no result given; [ ] = another dose, or the depositor's remark. Rows were chosen to be rich in hits. Some 18% of all compounds tested hit in one or more screens of this group. The call rests on the fitted dose curve; in most records, active means well fitted curve in the direction sought with a large enough effect; inconclusive means small, poorly fitted or top-dose-only effect, or another doubt; inactive means no such curve, though single readings can be large; an effect the other way counts as inactive or inconclusive. On the % scale 0 is the no-effect control and ±100 the full control effect; potency means the concentration at half of the fitted maximal effect.

SMILES | TDP1 cell noCPT | VDR inhibitor | TDP1 inh | GCN5L2 inh | PLK1 PBD inh | DT40 TDP1 CPT
Oc1c(CN2CCN(c3ccccn3)CC2)cc(Cl)c2cccnc12 | 3.66µM* | 11.8% | 10.5% | -10.4% | -1.6% | 4.61µM*
O=C(Cc1ccsc1)Nc1cc(F)ccc1F | 0.4% | -3.5% | 3.2%[0.0935 µM] | 1.3% | -3.3% | 5.5%
CCN(CC)c1ccc(NC(=O)c2cccc(C)c2OC)c(C)c1 | 11.2µM* | 9.2% | 2.2% | 1.7% | -0.4% | 12.6µM*
Cc1ccc(Cn2c(=O)n(CCCCC(=O)NCCc3ccc(Cl)cc3)c(=O)c3ccccc32)cc1 | ? | -7.5% | 0.9% | -5.1% | . | ?
COc1cccc(N2CCN(C(=O)c3cnn(-c4ccc(C)cc4C)c3C3CCN(C(=O)OC(C)(C)C)CC3)CC2)c1 | 20.6µM* | 0.1% | 4.2% | -1.4% | . | ?
CCCCCCCCCCCCCCCCCCN(CCCCCCCCCCCCCCCCCC)c1ccc(C=O)cc1 | 1.4% | . | . | . | . | 8.8%
O=C(Nc1ccc(S(=O)(=O)Nc2ncccn2)cc1)C1COc2ccccc2O1 (stereo not given) | -8.9% | -10.2% | -2.3% | -4.0% | -10.6% | 1.0%
Cc1ccccc1CSCC(=O)c1c(N)n(CC(C)C)c(=O)n(C)c1=O | 23.1µM* | 0.9% | -7.0% | 2.4% | -1.4% | ?
Cc1cccc(C)c1NC(=O)CNC(=O)c1cn(-c2ccccc2)nc1-c1ccccc1 | ? | -4.3% | 4.5%[56.1 µM] | -11.9% | 3.2% | ?
COC1=C2C[C@@H](C)C[C@H](OC)[C@H](O)[C@@H](C)/C=C(\C)[C@H](OC(N)=O)[C@@H](OC)/C=C\C=C(/C)C(=O)NC(=CC1=O)C2=O | . | ? | 6.2% | -25.4% | . | .
CCOC(=O)c1sc2nc3c(SCCC(=O)O)cc(C(=O)c4cc(OC)ccc4O)cn3c(=O)c2c1C | 5.17µM* | -4.5% | . | 0.2% | ? | 3.66µM*
Cc1ccc(Cl)cc1N1CCN(C(=O)Cn2ncn3cccc3c2=O)CC1 | ? | -11.9% | . | -29.1% | -3.9% | 20.6µM*
COc1cc(NC(=O)CNC(=O)Cn2c(C)cc3ccccc3c2=O)cc(OC)c1OC | 14.6µM* | 7.4% | 0.7%[0.0935 µM] | 0.1% | 2.5% | 13µM*
CC(C)(C)OC(=O)N1CCC(c2c(C(=O)N3CCN(c4ccc(Cl)cc4)CC3)cnn2-c2ccc(F)cc2F)CC1 | 16.4µM* | 3.4% | 3.2% | -2.7% | . | ?
O=c1[nH]c2cc(Cl)ccc2n1-c1ccccc1 | -7.6% | 0.1% | -1.0% | 7.1% | -0.1% | -5.9%
CCc1cccc(C)c1NC(=O)CN1C(=O)c2c(c3ccccc3n2C)C1c1ccc(OC)cc1 (stereo not given) | 29.1µM* | 0.7% | 2.8% | -15.1% | . | ?
COc1ccc(-c2cc3c(c4c2ccn4C)C2CCC3O2)cn1 (stereo not given) | 16.4µM* | . | . | . | -12.3% | 18.4µM*
CC(C)CCNC(=O)COc1ccc(C(=O)c2ccccc2)cc1 | ? | 12.6% | -5.3% | -2.3% | 6.7% | 18.4µM*
CC(C)c1ccc(NC(=O)c2cc(Br)ccc2Br)cc1 | 25.9µM* | -10.5% | -5.1% | -4.9% | -8.4% | ?
O=C(NCc1ccccc1)Nc1cccn(Cc2ccccc2F)c1=O | ? | 7.8% | 5.5% | 3.0% | -6.9% | ?
Cc1nc(/N=C(\N)NC(=O)N2c3ccccc3Sc3ccccc32)nc2ccccc12 | ? | -7.8% | 9.5% | -5.2% | -1.1% | ?
Cc1cc(F)c(F)c(C(=O)N2CCC(C)CC2)c1Cl | 35.1% | 2.1% | 2.8% | -6.6% | -10.2% | 2.1%
CCN(CC)S(=O)(=O)c1cccc(S(=O)(=O)c2cccc(S(=O)(=O)N(CC)CC)c2)c1 | 18.4µM* | -1.2% | 2.1% | 1.3% | -1.3% | 20.6µM*
CCc1ccc2[nH]c(=O)c(CN(Cc3ccccc3)Cc3nnnn3Cc3ccccc3)cc2c1 | ? | -9.6% | 4.2% | . | . | ?
S=c1nc(-c2cc(Cl)cc(Cl)c2)[nH][nH]1 | -9.1% | -20.3% | 5.1% | -29.6% | 23.8µM* | -16.7%
SMILES | TDP1 cell noCPT | VDR inhibitor | TDP1 inh | GCN5L2 inh | PLK1 PBD inh | DT40 TDP1 CPT
O=C(COCc1cc(-c2ccc3c(c2)OCO3)on1)NCc1ccc(F)cc1 | -21.5% | 15.2% | -1.2% | -5.4% | . | ?
O=C(NCc1ccco1)/C(=C/C=C\c1ccccc1)NC(=O)c1ccc(Br)o1 | ? | -2.7% | -5.8% | -5.6% | -14.8% | 16.4µM*
Cc1ccc2c(c1)nnn2C1CCN(CC(=O)NCCc2ccccc2)CC1 | ? | 6.6% | 4.0% | -8.8% | -8.1% | ?
CCCC(=O)Nc1nc(-c2ccc(Cl)s2)cs1 | 5.8µM* | -20.3% | -1.3% | 0.3% | -6.5% | 16.4µM*
COc1ccc2cc3cc(C(=O)N4CCCCC4C)oc3nc2c1 (stereo not given) | ? | -13.4% | -0.1% | -8.7% | -0.7% | 16.4µM*
COc1ccccc1Cc1c(-c2ccc(OC)c(OC)c2)nc2ccc(Cl)cn12 | ? | . | . | . | 1.4% | ?
CN[C@H]1C[C@H]2c3cc(N4CCN(C)CC4)ccc3CCN2C(=O)[C@H]1[C@H](C)O | -11.1% | . | . | . | -4.5% | -11.7%
CCOc1ccc(CCNC(=O)Cn2nc(CC)n3c(cc4sccc43)c2=O)cc1 | -1.8% | 0.6% | 0.0% | 0.2% | . | -1.5%
Cc1ccc(N/C(N)=N/c2nc(C)cc(C)n2)cc1 | 20.6µM* | -0.4% | 2.6% | -1.9% | -8.9% | 14.6µM*
CCOc1ccc(/C=C2/Sc3ccc(C(=O)N4CCOCC4)cc3N(C)C2=O)cc1OC | 16.4µM* | -1.8% | 5.0% | -27.7% | -10.1% | ?
CN(C)N1C(N)=C(C#N)C(c2cccs2)C2=C1CCCC2=O (stereo not given) | -11.6% | 0.2% | 3.7% | -7.7% | 29.9µM* | 10.8%
O=C(NCC1Cc2cccc(-c3cnccn3)c2O1)C1COc2ccccc2O1 (stereo not given) | -18.8% | . | . | . | . | 9.5%
COC(=O)c1cccc(C23CC4(C2)[C@H](CN(Cc2ccc(C(F)(F)F)cc2)[C@@H]4c2ccccc2)C3c2ccccc2)c1 (stereo not given in full) | 16.4µM* | -23.8% | 12.3% | 19.0% | -1.1% | 29.1µM*
